The record followed here is PubChem BioAssay (NCATS).

Records with an inconclusive call do not appear. Entries that show only a call come without a potency. A number with no mark means an inactive call. Activity calls are given as the source filed them. Calls come from the whole dose curve; as a rule, active = well fitted cell-killing curve with a large enough effect; inconclusive = small, poorly fitted or top-dose-only effect; inactive = no such curve, though single readings can be large or run the other way.
Potency is the fitted concentration of half-maximal effect.

The nature of this assay: qHTS of pediatric cancer cell lines to identify multiple opportunities for drug repurposing: Primary screen for SK-N-SH cells (AID 1347098). Note: nearly all actives have a fitted effect of over 65% in size. The following applies: SK-N-SH viability, CellTiter-Glo luminescence, 48 h; series mostly up to 57 µM. The source says: Drug repurposing or repositioning has been offered as a strategy for drug development in oncology programs. This approach has special potential for childhood cancers and other rare or orphan diseases, where the expected return on new drug development has been a disincentive to pharmaceuticals.
In this project we exploit the poly-pharmacology of drugs to discover new indications via phenotypic screening of a panel of 19 well-characterized cell lines derived from solid tumors seen in children and adolescents. The goal is to identify approved drugs with previously unrecognized anticancer properties that has the potential to reveal new mechanisms and biological processes involved in carcinogenesis or drug resistance. We employed a titration-based paradigm (quantitative high-throughput screening or qHTS), where all compounds were tested at multiple concentrations for their effect on cell viability. Concentration-response curves (CRCs) were derived directly from the primary screen, and both potency and efficacy values were used to identify compounds with robust bioactivity profiles. We screened the NIH Chemical Genomics Center (NCGC) Pharmaceutical Collection (NPC) and Mechanism Interrogation Plate (MIPE) small molecule collections of approved and investigational compounds against these cell lines; and measured metabolically active cells after 48 hours of compound treatment as a proxy for cell viability.
Assay Submitter: Nathalia J. Martinez, National Center for Advancing Translational Sciences, National Institutes of Health, Rockville, MD, USA; email: natalia.martinez@nih.gov
[1] Shen, M et al. Quantitative high-throughput phenotypic screening of pediatric cancer cell lines identifies multiple opportunities for drug repurposing. Oncotarget 2017 Dec 19;9(4):4758-4772. PMID 29435139.
The cells were obtained from University of North Carolina (UNC), Pediatric Preclinical Testing Program (PPT), and Coriell Institute (CI).
qHTS cell viability assay:
Cells were assayed in growth media at a density of 500-1,000 cells/well. Five microliters of cells were dispensed into 1,536-well, white, solid-bottom, TC-treated plates (Greiner Bio One) using a multidrop dispenser and incubated at 37 degrees C, 5% CO2, under a humidified atmosphere for 5 hours. Twenty-three nanoliters of compounds and controls (neutral control DMSO or positive control bortezomib at final concentration of 2.3 µM) were subsequently transferred by Kalypsys pintool. For primary screens, the MIPE collection was tested at 11-point dilutions (final concentrations range from 0.78 nM to 46 µM) and the NPC collection at 8-point dilutions (final concentrations range from 0.59 nM to 46 µM). Compounds tested in follow-up screens were assayed at 11-point dilutions. Cells were incubated for 48 hours, followed by addition of 3 µL of CellTiter-Glo (Promega). After a 15 min incubation at room temperature, samples were analyzed for luminescence intensity using a ViewLux High-throughput CCD imager equipped with clear filters.
For orientation: Quantitative high-throughput screening tests each substance at several concentrations.
Consider `OCCN1CCN(CCCN2c3ccccc3Sc3ccc(Cl)cc32)CC1`, for which the Potency is 8.64 µM (active).
Same read-out and setting: next, `O=C1O[C@H]([C@@H](O)CO)C(O)=C1O`: “inactive”; `OCC(CO)N[C@H]1C[C@](O)(CO)[C@@H](O)[C@H](O)[C@H]1O`: “inactive”; `O=C(O)[C@H](O)c1ccccc1`: “inactive”.
Still for that read-out and setting: the same measure for `CCCCN(CCCC)CC(O)c1cc(Cl)cc2c1-c1ccc(Cl)cc1/C2=C/c1ccc(Cl)cc1` (stereo not given): “inactive”.
Turning to `CC1=C(/C=C/C(C)=C/C=C/C(C)=C/C(=O)O)C(C)(C)CCC1`, the Potency entry is “inactive”.
On the same count and under the same terms, the same measure for `Nc1nc2c(ncn2CCC(CO)CO)c(=O)[nH]1`: “inactive”; for `CO/N=C(\C(=O)N[C@@H]1C(=O)N2C(C(=O)O)=C(CSc3nc(=O)c(O)nn3C)CS[C@H]12)c1csc(N)n1`: “inactive”; for `Cc1cc2nc3c(=O)[nH]c(=O)nc-3n(C[C@H](O)[C@H](O)[C@H](O)CO)c2cc1C`: “inactive”.
Same read-out and setting: the same measure for `CC(C)(C)C(=O)C(Oc1ccc(Cl)cc1)n1ccnc1` (stereo not given): 24.4 µM (active); for `CC(=O)Nc1ccc(/C=N/NC(N)=S)cc1`: “inactive”; for `Oc1cccc(O)c1`: “inactive”.
On the same count and under the same terms, the same measure for `CCCCN1CCCC[C@H]1C(=O)Nc1c(C)cccc1C`: “inactive”; for `Nc1ncnc2c1ncn2[C@@H]1O[C@H](CO)[C@@H](O)[C@H]1O`: “inactive”; for `C#CCN(C)Cc1ccccc1`: “inactive”.
Take `CS(=O)(=O)c1ccc([C@@H](O)[C@@H](CF)NC(=O)C(Cl)Cl)cc1`: the Potency result was “inactive”.
The same measure, in the same setting: the same measure for `CN(C)CC[C@@H](c1ccc(Cl)cc1)c1ccccn1`: “inactive”; for `O=S(=O)(O)NC1CCCCC1`: “inactive”; for `Cc1cccc(Nc2cc(Cl)nc(SCC(=O)O)n2)c1C`: “inactive”.
On the same count and under the same terms, next, `Cc1cc2c(cc1S(N)(=O)=O)S(=O)(=O)CCC2`: “inactive”; `O=C1OC(OC(=O)c2cccnc2Nc2cccc(C(F)(F)F)c2)c2ccccc21` (stereo not given): “inactive”; `Cc1ncc(COP(=O)(O)O)c(C=O)c1O`: “inactive”.
Same read-out and setting: next, `NS(=O)(=O)c1cc2c(cc1C(F)(F)F)NC(Cc1ccccc1)NS2(=O)=O` (stereo not given): “inactive”; `COc1ccc(Cl)cc1C(=O)NCCc1ccc(S(=O)(=O)NC(=O)NC2CCCCC2)cc1`: “inactive”; `CCOC(=O)c1ccc(O)cc1`: “inactive”.
Turning to `c1ccc(CN(CC2=NCCN2)c2ccccc2)cc1`, the Potency entry is “inactive”.
On the same count and under the same terms, the same measure for `CCCCCCCCCCCCCCCCCCOCC(O)CO` (stereo not given): “inactive”.
Same read-out and setting: next, `NC(=O)c1ncn([C@@H]2O[C@H](CO)[C@@H](O)[C@H]2O)c1N`: “inactive”.
Still for that read-out and setting: the same measure for `Oc1cn2c(n1)Nc1ccc(Cl)c(Cl)c1C2`: “inactive”; for `O=Cc1ccccc1C=O`: “inactive”; for `NC(=O)NNc1ccccc1`: “inactive”.
`NC(=O)NC(=O)Cc1ccccc1`: the Potency entry was “inactive”.
Still for that read-out and setting: the same measure for `Nc1ccc(S(=O)(=O)Nc2nccs2)cc1`: “inactive”; for `C[C@@H]1C[C@H]2[C@@H]3C[C@H](F)C4=CC(=O)C=C[C@]4(C)[C@@]3(F)[C@@H](O)C[C@]2(C)[C@@]1(O)C(=O)CO`: “inactive”.
Take `C[C@@H]1CC[C@@]2(OC1)O[C@H]1C[C@H]3[C@@H]4CC[C@H]5C[C@@H](O)CC[C@]5(C)[C@H]4CC(=O)[C@]3(C)[C@H]1[C@@H]2C`: the activity change, negative = cytotoxic was -10.6% [at 6 µM].
`COc1ccc(S(=O)(=O)Nc2nnc(CC(C)C)s2)cc1`: the Potency entry was “inactive”.
Same read-out and setting: next, `CC1(C)Oc2ccc(C#N)cc2[C@@H](N2CCCC2=O)[C@@H]1O`: “inactive”; `Cn1c(=O)c2c(ncn2CC2OCCO2)n(C)c1=O`: “inactive”.
Regarding `C/C(=C(\CCOP(=O)(O)O)SC(=O)c1ccccc1)N(C=O)Cc1cnc(C)nc1N`, the activity change, negative = cytotoxic is -2.92% [at 6 µM].
Turning to `NCC(=O)CCC(=O)O`, the Potency entry was “inactive”.
